Results filed as inconclusive are left out. A call without a number means that no potency is given here. Values without a mark were called inactive. The source made the active and inactive calls. Calls come from the whole dose curve; as a rule, active = well fitted cell-killing curve with a large enough effect; inconclusive = small, poorly fitted or top-dose-only effect, or effect the other way; inactive = no such curve, though single readings can be large or run the other way.
Assay: Viability qHTS for spleen associated tyrosine kinase inhibitor (SYKi) naive MV4-11 cells (AID 1963823); note: nearly all actives have a fitted effect of over 40% in size
Details: MV4-11 AML viability, CellTiter-Glo luminescence, 72 h; series mostly up to 45 µM
In short: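 Read-out: CellTiter-Glo luminescence. Exposure: 72 hr, 37 C, 5% CO2, 95% humidity. Cells: MV4-11 without SYK inhibitor history, 500/well, qHTS format.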
Potency is the fitted concentration of half-maximal effect.

SMILES	Potency	viability (% of control)
CCCC(=O)Nc1cccc(NC(=O)c2ccccc2Br)c1	inactive	
CC1COC(Nc2ccc3ncnc(Nc4ccc(OCc5nccs5)c(Cl)c4)c3c2)=N1 (stereo not drawn)	9.2 µM (active)	
CN(C)C(CCOc1cccc2ccccc12)c1ccccc1 (stereo not drawn)	18.4 µM (active)	
C=CC(=O)Nc1cc(Nc2ncc(Cl)c(-c3c[nH]c4ccccc34)n2)c(OC)cc1N(C)CCN(C)C	0.058 µM (active)	
O=S(=O)(NC1CCNCC1)c1cc(S(=O)(=O)c2ccccc2)ccc1C(F)(F)F	inactive	
CC(=O)OC1C=C(C(=O)O)C2(CO)CCC(C)C(C)(CCc3ccoc3)C2C1 (stereo not drawn)	inactive	
Fc1ccc(N2CCCCC2)c(NC(=S)c2ccncc2)c1	11.6 µM (active)	
CC/C=C\CC1C(=O)CCC1CC(=O)OC (stereo not drawn)	inactive	
COc1cc(-c2cc(-c3ccc(N4CCNCC4)cc3)cnc2C)cc(OC)c1OC	7.42 µM (active)	
COc1cc2c(cc1O)CC[C@@H]1[C@@H]2CC[C@]2(C)[C@@H](O)CC[C@@H]12	0.833 µM (active)	
O=C(O)CC(=O)OC[C@H]1O[C@@H](Oc2ccc3c(c2)OC[C@H]2c4cc5c(cc4O[C@@H]32)OCO5)[C@H](O)[C@@H](O)[C@@H]1O	inactive	
C=CC(C)(CC/C=C(\C)CC/C=C(\C)CC(O)/C=C(\C)C(=O)O)O[C@@H]1O[C@H](CO)[C@@H](O)[C@H](O)[C@H]1O[C@@H]1O[C@H](CO)[C@@H](O)[C@H](O)[C@H]1O (stereo partly drawn)	inactive	
CN(Cc1cccs1)c1ncnc2ccc(-c3ccc4c(c3)OCO4)cc12	11.6 µM (active)	
CC(=O)O[C@@H]1C[C@H](O)[C@@]23CO[C@H](O)[C@]1(C)C2C[C@@H](O)[C@]1(C)C3C(=O)[C@H](OC(C)=O)[C@@]2(C)[C@H](c3ccoc3)C[C@H]3O[C@]321 (stereo partly drawn)	0.0385 µM (active)	
CCN(CC)CCNc1ccc2ncn3c4ccc(O)cc4c(=O)c1c23	0.164 µM (active)	
C[C@@H]1CC[C@]2(C(=O)O[C@@H]3O[C@H](CO)[C@@H](O)[C@H](O)[C@H]3O)CC[C@]3(C)C(=CCC4[C@@]5(C)C[C@@H](O)[C@H](O)[C@](C)(C(=O)O)C5CC[C@]43C)[C@@H]2[C@]1(C)O (stereo partly drawn)	inactive	
CN(C)CCCn1cc(C2=C(c3c[nH]c4ccccc34)C(=O)NC2=O)c2ccccc21	0.0731 µM (active)	

SMILES	Potency	viability (% of control)
CC(=O)O[C@@H]1[C@@H](O)[C@H](O[C@H]2CC[C@]34C[C@]35CC[C@]3(C)[C@@H]([C@@]6(C)CC[C@@H](C(C)(C)O)O6)[C@@H](O)C[C@@]3(C)[C@@H]5C[C@H](O[C@@H]3O[C@H](CO)[C@@H](O)[C@H](O)[C@H]3O)[C@H]4C2(C)C)OC[C@H]1O	inactive	
CN(C)CCOc1cc(NS(=O)(=O)c2c(Cl)cc(C(F)(F)F)cc2Cl)ccc1Cl	inactive	
CN(C)c1ccc(Nc2c3ccc(NC(=O)CCN4CCCC4)cc3nc3cc(NC(=O)CCN4CCCC4)ccc23)cc1	5.17 µM (active)	
Cc1nc(C#Cc2ccnc(Cl)c2)c(C)n1-c1ccc(OC(F)(F)F)cc1	20.6 µM (active)	
COc1cc(C(=O)OC[C@H]2O[C@H](O[C@@]3(CO)O[C@@H](CO)[C@H](O)[C@H]3O)[C@H](O)[C@@H](O)[C@@H]2O)ccc1O	inactive	
CC(O)C(O)/C=C/C=C/C(=O)O[C@@H]1C=C2COC(=O)[C@]2(O)[C@@]2(C)CCCC(C)(C)C12 (stereo partly drawn)	inactive	
CC(=O)OC[C@@]12[C@@H](OC(C)=O)C[C@@H](C)[C@](C)([C@@H]3C[C@H]4C=CO[C@H]4O3)[C@H]1CCC[C@]21CO1	inactive	
OCC1OC(Oc2cc(O)cc(/C=C/c3ccc(O)cc3)c2)C(O)C(O)C1O (stereo not drawn)	inactive	
COc1cc(C[C@H]2COC(=O)[C@@H]2Cc2ccc(O)c(OC)c2)ccc1O	inactive	
[N-]=[N+]=N[C@]1(CO)O[C@@H](n2ccc(=O)[nH]c2=O)[C@@H](O)[C@@H]1O	inactive	
O=C1NC(=O)C(c2cn3c4c(cccc24)CCC3)C1c1c[nH]c2ccccc12 (stereo not drawn)	0.92 µM (active)	
C=C1OC2CC(C(=O)O)C=CC2NC1=O (stereo not drawn)	inactive	
C[C@@H]1O[C@@H](O[C@H]2[C@H](OC(=O)[C@]34CCC(C)(C)C[C@H]3C3=CCC5[C@@]6(C)CC[C@H](O[C@@H]7O[C@H](CO[C@@H]8OC[C@H](O)[C@H](O)[C@H]8O)[C@@H](O)[C@H](O)[C@H]7O)C(C)(C)C6CC[C@@]5(C)[C@]3(C)C[C@H]4O)OC[C@@H](O)[C@@H]2O)[C@H](O)[C@H](O)[C@H]1O[C@@H]1OC[C@H](O)[C@H](O[C@@H]2OC[C@@H](O)[C@H](O)[C@H]2O)[C@H]1O (stereo partly drawn)		84.1% [at 9.25 µM]
C#Cc1cccc(Nc2nc3cc(C(=O)O)ccc3c3cncnc23)c1	5.17 µM (active)	
CNCc1cc(-c2ccccc2F)n(S(=O)(=O)c2cccnc2)c1	inactive	
CC(C)=C1CC2[C@](C)(CC[C@@H](OC(=O)C3(C)OC3C)[C@@]2(C)O)CC1=O (stereo partly drawn)	inactive	
